FLuc counter: inhibits or activates purified firefly luciferase, miR-21 counter-screen; P08659; purified FLuc, Km substrates, luminescence inhibition; Potency, µM (doses to about 57.5 µM), inactives show at the top dose activity change, negative = inhibition, usual class: inhibitors; 6.9% of 360,000 active;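 note: plate controls were vehicle for no effect and reference inhibitor for full effect; nearly all actives have a fitted effect of over 55% in size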
Target sequence (P08659 whole entry, looked up): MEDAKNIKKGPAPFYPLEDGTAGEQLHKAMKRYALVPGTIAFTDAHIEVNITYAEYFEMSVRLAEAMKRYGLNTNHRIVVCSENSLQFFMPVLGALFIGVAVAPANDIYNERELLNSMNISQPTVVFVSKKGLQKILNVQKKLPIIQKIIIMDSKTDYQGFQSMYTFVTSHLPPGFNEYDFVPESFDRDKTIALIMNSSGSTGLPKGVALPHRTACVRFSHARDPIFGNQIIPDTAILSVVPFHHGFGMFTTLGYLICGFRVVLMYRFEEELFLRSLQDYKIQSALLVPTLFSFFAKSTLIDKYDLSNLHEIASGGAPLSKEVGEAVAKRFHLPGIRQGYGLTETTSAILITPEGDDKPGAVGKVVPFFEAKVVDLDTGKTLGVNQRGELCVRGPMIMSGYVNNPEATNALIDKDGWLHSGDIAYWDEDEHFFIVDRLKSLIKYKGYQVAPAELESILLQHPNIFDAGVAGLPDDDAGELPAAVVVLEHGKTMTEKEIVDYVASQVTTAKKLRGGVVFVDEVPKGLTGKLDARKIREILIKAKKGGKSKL
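Purified P. pyralis luciferase (10nM final) with 10uM D-luciferin and 10uM ATP (Km levels) in 50mM Tris acetate pH 7.5, 10mM Mg acetate, 0.01% Tween-20, 0.05% BSA; qHTS 6-point titration, ~60 µM downward; luminescence read.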
KinaseGlo FLuc: blocks Kinase-Glo luciferase, a counter-screen artifact; Q27757; Kinase-Glo luciferase, ATP luminescence, 8 min; Potency, µM (titrated, usually from 38.3 µM), inactives show at the top dose activity change, negative = inhibition, usual class: inhibitors; 0.28% of 200,000 active; note: % is set by controls: 0 for no effect and ±100 for the full control effect; nearly all actives have a fitted effect of over 60% in size
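Inhibition of Kinase-Glo luciferase light generation was assessed at 10 uM ATP in pH 7.2 imidazole buffer, with luminescence measured after eight minutes at ambient temperature.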
Rab9 promoter act: activators of Rab9 promoter. Huh7 Rab9 promoter-luciferase reporter, luminescence, 24 h. Potency, µM (titrated, usually from 9.22 µM), inactives show at the highest dose activation, negative = inhibition, usual class: activators. 2.8% of 320,000 active. AID 485297; note: % of control where 0% means no effect; nearly all actives have a fitted effect of over 60% in size
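Quantitative HTS format; Huh7 Rab9-luciferase reporter cells (1500/well) receive compound 2 h post-plating, incubate 24 h at 37 °C, then get luciferase reagent for 10 min before luminescence reading.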
NPC1 prom act: NPC1 promoter activation; Huh7 NPC1 promoter luciferase reporter, 24 h; Potency, µM (highest dose often 9.22 µM), for the others: at the highest dose activation, usual class: activators; 2.4% of 320,000 active; note: % of control where 0% means no effect; nearly all actives have a fitted effect of over 60% in size
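Huh7 cells stably carrying NPC1 promoter–luciferase, plated in Opti-MEM with 10% FBS for 2 h, were exposed to compound in DMSO for 24 h at 37 °C; luciferase reagent was added for 10 min and luminescence read.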
SMN2 splice enh: SMN2 splice variant enhancement | HEK293 SMN2-luciferase splicing reporter, luminescence, 30-36 h | Potency, µM (titrated, usually from 46.1 µM), inactives show top-dose activity change, positive = activation, most hits filed as activators | 2.8% of 210,000 active | AID 1458; note: % of control where 0% means no effect; nearly all actives have a fitted effect of over 55% in size
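HEK293 cells carry an SMN2 minigene-luciferase reporter in which exon 7 inclusion puts luciferase in frame. Cells were seeded at 2000 cells/well, attached for 10-12 hours, then exposed to compounds for 30-36 hours at 37C before ONE-Glo luminescence.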
ELG1 genotoxic: genotoxicity induction in ELG1-luciferase HEK293T cells. HEK293T ELG1-luciferase reporter, luminescence, 16 h. Potency, µM (highest dose often 46 µM), without a hit: at the top dose activity change, positive = activation, most hits filed as activators. 1.3% of 330,000 active. AID 504466; note: % of control where 0% means no effect; nearly all actives have a fitted effect of over 60% in size
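ELG1-luciferase HEK293T cells, 2,000/well; compound pinned in; 16 hr, 37 °C, 5% CO2; ONE-Glo, 30 min RT; luminescence on CCD imager.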
* hit, by the source's call; ? = inconclusive; · = not tested or not shown; [ ] = another dose, or the depositor's remark. This is a sample that favours compounds with a hit; in the whole collection about 7.5% have one here. Calls come from the whole dose curve; as a rule, active = well fitted curve in the direction sought with a large enough effect; inconclusive = small, poorly fitted or top-dose-only effect, or another doubt; inactive = no such curve, though single readings can be large; an effect the other way counts as inactive or inconclusive. Potency is the fitted concentration of half-maximal effect.

SMILES	FLuc counter	KinaseGlo FLuc	Rab9 promoter act	NPC1 prom act	SMN2 splice enh	ELG1 genotoxic
CCCCCCOC(=O)c1ccc(OC(=O)c2cccnc2)cc1	?	-4%	3%	1%	14%	18µM*
O=C(Nc1ccc(NC(=O)c2ccc(Cl)cc2Cl)cc1)c1ccc2c(c1)OCO2	0%	·	0%	-3%	·	1%
Cc1onc(-c2c(F)cccc2Cl)c1C(=O)Nc1sc2c(c1C(N)=O)CCC2	-2%	-3%	-6%	-8%	10%	-11%
Cc1ccc(/C=C(\C#N)C(=O)N2CCCC2)c(C)c1	15µM*	-2%	-6%	-14%	12%	?
COc1ccc(Nc2nc(N)nc(CCl)n2)cc1	6µM*	·	-48%	·	·	?
CCc1ccc(NC(=O)c2cnn3ccccc23)cc1	0.34µM*	-18%	0.11µM*	0.32µM*	1.8µM*	0.18µM*
CCN(CC)C(=O)CSc1ncnc2sc(-c3ccccc3)cc12	11µM*	1%	2.8µM*	?	-10%	?
COc1ccc2oc(=O)c(-c3nc4ccccc4o3)cc2c1	5.4µM*	-4%	?	?	?	?
CCOc1cc(C(=O)N[C@@H](C)C(=O)N2CCC3(CC2)NCCc2[nH]cnc23)cc(OCC)c1OCC	0%	·	3%	-1%	·	4%
O=C(CC(Nc1ccc(F)cc1)C(=O)O)c1ccccc1 (configuration not stated)	1.1µM*	-12%	1.3µM*	1.1µM*	13µM*	1µM*
CCOC(=O)Cn1nc(C(F)F)c(Br)c1C	-5%	1%	0%	-6%	12%	5%
CCOC(=O)C(C)(C)[C@H](O)C(C)C	·	-11%[7.66 µM]	·	·	-3%[9.22 µM]	·
NC(=O)c1cnn(-c2ccc3ccccc3c2)c1N	?	-1%	4µM*	27%	18µM*	?
COc1ccccc1NCCC(=O)OCC(=O)NC1CCCCCC1	1%	-1%	-2%	1%	10%	1%
O=C(COc1ccc(NC(=O)c2cccs2)cc1)c1ccc(F)cc1	1.9µM*	·	18%	11%	·	22%
COC(=O)c1cc(NS(=O)(=O)c2ccc3c(c2)OCCO3)ccc1Cl	?	·	·	·	-21%	·
CCOc1cc(CNC(=O)Cn2c(=O)c3cccn3c3ccc(F)cc32)cc(OCC)c1OCC	-1%	·	·	·	·	·
O=C(Nc1nc2c(s1)CCCC2)c1cccnc1	12µM*	?	?	2.5µM*	·	2.1µM*
FC(F)(F)c1cccc(OCC2CNC(=S)O2)c1 (configuration not stated)	4%	·	-3%	-2%	·	-5%
Cc1cc(CN(C)C(=O)c2cc(COc3ccc(C)c(C)c3)on2)on1	12µM*	·	1.4µM*	2.5µM*	·	16µM*
COc1ccc2oc(=O)c(-c3csc(Nc4ccc(O)cc4)n3)cc2c1	3µM*	-1%	14%	0%	?	-1%
O=C(c1ccccc1)[C@H]1[C@H](c2ccccc2)[C@@]2(N=C(c3ccccc3)OC2=O)C2c3ccccc3C=NN21 (some centres not stated)	?	-1%	4.5µM*	4µM*	?	6%
CN(C)c1ccc(C(CNS(=O)(=O)c2ccc(Cl)cc2)N2CCCC2)cc1 (configuration not stated)	-5%	·	·	·	·	·
Nc1ccc(-c2nc3ccc(-c4nc5ccccc5o4)cc3[nH]2)cc1	?	0%	26%	29%	4%	2%
COc1ccc(-c2ccc(SCC(=O)c3cccs3)nn2)cc1OC	19µM*	1%	-9%	-1%	?	4%
SMILES	FLuc counter	KinaseGlo FLuc	Rab9 promoter act	NPC1 prom act	SMN2 splice enh	ELG1 genotoxic
CCOC(=O)C1CCCN(C2CC(=O)N(c3ccc(N4C(=O)CC(N5CCCC(C(=O)OCC)C5)C4=O)cc3)C2=O)C1 (configuration not stated)	4%	-1%	1%	-3%	11%	-4%
COc1ccc(C)cc1Nc1nc(N)c2ccccc2n1	?	·	0%	4%	·	-3%
O=C(Nc1ccc(-c2nc3ccc(NC(=O)c4cccs4)cc3[nH]2)cc1)c1cccs1	-11%	-7%	-13%	-5%	10µM*	13µM*
Cc1cc2cc3c(cc2nc1SCC(=O)N1CCOCC1)OCO3	7%	·	3%	-7%	·	8%
COc1ccc(C(=O)c2cn(CC(=O)Nc3cc(OC)cc(OC)c3)c3ccc(OC)cc3c2=O)cc1	-1%	·	0%	-3%	?	·
O=C(COC(=O)c1ccccc1)NC1CCCC1	17µM*	·	-8%[1.84 µM]	-3%	·	9%
COC(=O)c1ccc(NC(=O)c2ccc3c(c2)OCO3)cc1	?	-4%	?	2.8µM*	?	6.5µM*
CCC(Oc1ccccc1)C(=O)N(CC)CC(=O)NCc1ccc(F)cc1 (configuration not stated)	7%	·	-4%	1%	·	2%
c1cn2c(NC3CCCC3)c(-c3ccc(N4CCOCC4)cc3)nc2cn1	2.1µM*	-4%	?	?	13%	?
N#C/C(=C\c1ccc(-c2ccc(C(=O)O)cc2)o1)C(=O)NCC1CCCO1 (configuration not stated)	?	0%	24%	?	?	6%
Cc1nn(CC(=O)NC(C)c2ccccc2)c(=O)c2cc3occc3n12 (configuration not stated)	-5%	·	·	·	-2%	·
COc1cccc(Nc2ncnc3nc[nH]c23)c1	19µM*	-12%	?	?	13µM*	13%
O=C(OCC(=O)c1c[nH]c2ccccc12)c1ccco1	9.5µM*	-3%	8%	7%	1%	16µM*
CC(=O)c1cccc(Nc2cc(C)nc3nc(-c4ccccc4C)nn23)c1	19µM*	·	·	·	3%	·
COc1ccc(-c2csc(-c3c(N)c(C(=O)c4ccccc4)n4ccccc34)n2)cc1OC	-5%	·	·	·	6%	·
CC1CCc2c(sc(/N=C/c3cccnc3)c2C(N)=O)C1 (configuration not stated)	24µM*	·	2%	8%	·	17%
COC(=O)c1ccc(NC(=O)CSc2n[nH]c(CC(C)C)n2)cc1	-11%	·	·	·	-3%	·
CCOC(=O)c1cc(/C(C)=N/OC(=O)c2ccc(C(C)(C)C)cc2)on1	2%	·	0%	0%	·	1%
Brc1ccc(C2=NC(Cc3ccccc3)CO2)cc1 (configuration not stated)	6.7µM*	3%	?	?	7.1µM*	?

Compound activity (PubChem BioAssay)
